# In paper PMC8384837, “Expanding the binding specificity for RNA recognition by a PUF domain”:
# Tests used:
# Assay in all cases: yeast three-hybrid, YBZ-1, SC-Leu-His + 0.5 mM 3-AT, 4 days
# Conditions in all cases: tags: N-Gal4 AD-HA kept; label: inside an RPR1-promoter hybrid RNA with tandem MS2 sites; ssRNA
# [1] = biological target: PUM1 PUF domain R3-QFR (Homo sapiens, UniProt Q14671 828-1176, C935Q;R936F;Q939R)
# In short: (§1)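 The interaction score is the log change in how often each variant appears, from input to selection. Frequencies came from PCR-amplified, Illumina-sequenced repeat regions of Pumilio-1 PUF domain libraries grown in strain YBZ-1 (LexA–MS2 coat fusion, HIS3 reporter) alongside matching RNA elements. Input plates were SC-Leu and selection plates were SC-Leu-His + 0.5 mM 3-AT, each for four days, and the log2 calculation used a pseudocount of 1 where a variant was absent.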
# [2] = biological target: PUM1 PUF domain R5-DWE (Homo sapiens, UniProt Q14671 828-1176, C1007D;R1008W;Q1011E)
# In short: as §1
# [3] = biological target: PUM1 PUF domain R4-PYA (Homo sapiens, UniProt Q14671 828-1176, N971P;H972Y;Q975A)
# In short: as §1
# [4] = biological target: PUM1 PUF domain R4-PWR (Homo sapiens, UniProt Q14671 828-1176, N971P;H972W;Q975R)
# In short: as §1
# [5] = biological target: T1, PUM1 PUF domain R6-FRQ (Homo sapiens, UniProt Q14671 828-1176, N1043F;Y1044R)
# T1 sequence: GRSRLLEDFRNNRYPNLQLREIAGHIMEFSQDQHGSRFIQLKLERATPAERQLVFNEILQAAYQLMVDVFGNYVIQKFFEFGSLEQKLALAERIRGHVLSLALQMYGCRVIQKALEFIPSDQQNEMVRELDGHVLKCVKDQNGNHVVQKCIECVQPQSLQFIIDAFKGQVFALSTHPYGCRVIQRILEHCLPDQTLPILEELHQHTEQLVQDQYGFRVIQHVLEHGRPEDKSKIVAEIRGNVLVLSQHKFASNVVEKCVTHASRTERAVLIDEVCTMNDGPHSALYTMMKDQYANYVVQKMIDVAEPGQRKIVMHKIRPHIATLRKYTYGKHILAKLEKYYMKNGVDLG
# In short: as §1
# [6] = biological target: PUM1 PUF domain R2-IFA (Homo sapiens, UniProt Q14671 828-1176, N899I;Y900F;Q903A)
# In short: as §1
# [7] = biological target: PUM1 PUF domain R3-HRS (Homo sapiens, UniProt Q14671 828-1176, C935H;Q939S)
# In short: as §1
# [8] = biological target: PUM1 PUF domain R3-VCK (Homo sapiens, UniProt Q14671 828-1176, C935V;R936C;Q939K)
# In short: as §1
# [9] = biological target: PUM1 PUF domain R7-KHG (Homo sapiens, UniProt Q14671 828-1176, S1079K;N1080H;E1083G)
# In short: as §1
# [10] = biological target: PUM1 PUF domain R2-RRM (Homo sapiens, UniProt Q14671 828-1176, N899R;Y900R;Q903M)
# In short: as §1
# [11] = biological target: PUM1 PUF domain R2-DFE (Homo sapiens, UniProt Q14671 828-1176, N899D;Y900F;Q903E)
# In short: as §1
# [12] = biological target: PUM1 PUF domain R4-FNQ (Homo sapiens, UniProt Q14671 828-1176, N971F;H972N)
# In short: as §1
# [13] = biological target: PUM1 PUF domain R5-MYW (Homo sapiens, UniProt Q14671 828-1176, C1007M;R1008Y;Q1011W)
# In short: as §1
# [14] = biological target: PUM1 PUF domain R3-RSY (Homo sapiens, UniProt Q14671 828-1176, C935R;R936S;Q939Y)
# In short: as §1
# [15] = biological target: PUM1 PUF domain R3-RAL (Homo sapiens, UniProt Q14671 828-1176, C935R;R936A;Q939L)
# In short: as §1
# [16] = biological target: PUM1 PUF domain R7-RRD (Homo sapiens, UniProt Q14671 828-1176, S1079R;N1080R;E1083D)
# In short: as §1
# [17] = biological target: PUM1 PUF domain R1-RYT (Homo sapiens, UniProt Q14671 828-1176, S863R;R864Y;Q867T)
# In short: as §1
sequence,measurement,setting,value
GGCUAGAACUAGUGGAUCCCCCGGCGCCCGGCGGCUCGAGCCCGGGUAAGUGUAACUAGUCUGCAUGCCGCCGGGCGCCAUGCCUGCAGGUCGACUCUAGAAAACAUG,binding signal,[1],7.11 log2 enrichment (interaction score)
GGCUAGAACUAGUGGAUCCCCCGGCGCCCGGCGGCUCGAGCCCGGGUAAGUGUAAAUAGUCUGCAUGCCGCCGGGCGCCAUGCCUGCAGGUCGACUCUAGAAAACAUG,binding signal,[2],3.79 log2 enrichment (interaction score)
same,binding signal,[3],4.99 log2 enrichment (interaction score)
same,binding signal,[4],1.17 log2 enrichment (interaction score)
same,binding signal,[5],2.83 log2 enrichment (interaction score)
GGCUAGAACUAGUGGAUCCCCCGGCGCCCGGCGGCUCGAGCCCGGGUAAGUGUAAAAAGUCUGCAUGCCGCCGGGCGCCAUGCCUGCAGGUCGACUCUAGAAAACAUG,binding signal,[6],4.76 log2 enrichment (interaction score)
GGCUAGAACUAGUGGAUCCCCCGGCGCCCGGCGGCUCGAGCCCGGGUAAGUGUAAGUAGUCUGCAUGCCGCCGGGCGCCAUGCCUGCAGGUCGACUCUAGAAAACAUG,binding signal,[7],2.22 log2 enrichment (interaction score)
same,binding signal,[8],1.58 log2 enrichment (interaction score)
GGCUAGAACUAGUGGAUCCCCCGGCGCCCGGCGGCUCGAGCCCGGGUAAGUGUACAUAGUCUGCAUGCCGCCGGGCGCCAUGCCUGCAGGUCGACUCUAGAAAACAUG,binding signal,[3],5.06 log2 enrichment (interaction score)
same,binding signal,[4],5.54 log2 enrichment (interaction score)
GGCUAGAACUAGUGGAUCCCCCGGCGCCCGGCGGCUCGAGCCCGGGUAAGUAUAAAUAGUCUGCAUGCCGCCGGGCGCCAUGCCUGCAGGUCGACUCUAGAAAACAUG,binding signal,[9],2.59 log2 enrichment (interaction score)
GGCUAGAACUAGUGGAUCCCCCGGCGCCCGGCGGCUCGAGCCCGGGUAAGUGUAAAGAGUCUGCAUGCCGCCGGGCGCCAUGCCUGCAGGUCGACUCUAGAAAACAUG,binding signal,[10],2.71 log2 enrichment (interaction score)
same,binding signal,[11],7.89 log2 enrichment (interaction score)
GGCUAGAACUAGUGGAUCCCCCGGCGCCCGGCGGCUCGAGCCCGGGUAAGUGUAUAUAGUCUGCAUGCCGCCGGGCGCCAUGCCUGCAGGUCGACUCUAGAAAACAUG,binding signal,[12],4.16 log2 enrichment (interaction score)
GGCUAGAACUAGUGGAUCCCCCGGCGCCCGGCGGCUCGAGCCCGGGUAAGUGUUAAUAGUCUGCAUGCCGCCGGGCGCCAUGCCUGCAGGUCGACUCUAGAAAACAUG,binding signal,[13],3.48 log2 enrichment (interaction score)
GGCUAGAACUAGUGGAUCCCCCGGCGCCCGGCGGCUCGAGCCCGGGUAAGUGUAAUUAGUCUGCAUGCCGCCGGGCGCCAUGCCUGCAGGUCGACUCUAGAAAACAUG,binding signal,[14],2.82 log2 enrichment (interaction score)
same,binding signal,[15],3.32 log2 enrichment (interaction score)
same,binding signal,[8],2.57 log2 enrichment (interaction score)
GGCUAGAACUAGUGGAUCCCCCGGCGCCCGGCGGCUCGAGCCCGGGUAAGUUUAAAUAGUCUGCAUGCCGCCGGGCGCCAUGCCUGCAGGUCGACUCUAGAAAACAUG,binding signal,[16],4.81 log2 enrichment (interaction score)
GGCUAGAACUAGUGGAUCCCCCGGCGCCCGGCGGCUCGAGCCCGGGUAAGUCUAAAUAGUCUGCAUGCCGCCGGGCGCCAUGCCUGCAGGUCGACUCUAGAAAACAUG,binding signal,[16],2.84 log2 enrichment (interaction score)
GGCUAGAACUAGUGGAUCCCCCGGCGCCCGGCGGCUCGAGCCCGGGUAAGUGUAAAUGGUCUGCAUGCCGCCGGGCGCCAUGCCUGCAGGUCGACUCUAGAAAACAUG,binding signal,[17],0.45 log2 enrichment (interaction score)
GGCUAGAACUAGUGGAUCCCCCGGCGCCCGGCGGCUCGAGCCCGGGUAAGUGUAAAUCGUCUGCAUGCCGCCGGGCGCCAUGCCUGCAGGUCGACUCUAGAAAACAUG,binding signal,[17],5.12 log2 enrichment (interaction score)
